The entries come from a sample that favours hits as a whole.
Pf Dd2 growth = Plasmodium falciparum Dd2 growth inhibition; P. falciparum Dd2 growth, SYBR Green, 72 h; Potency, µM (titrated, usually from 28.9 µM), for the others: at the highest dose activity, negative = inhibition, hits mostly inhibitors; 120,000 tested, 4.3% active; active = well fitted inhibition curve with a large enough effect;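 note: plate controls were DMSO vehicle for no effect and reference drug for full effect; nearly all actives have a fitted effect of over 65% in size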
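Infected erythrocytes (Dd2, 0.3% parasitemia, 2.5% hematocrit final) are added to compound in RPMI-1640/Albumax II medium, grown 72 h at 37C in low oxygen, then lysed with saponin/Triton-X containing SYBR Green and read by fluorescence.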
Active calls of the source: *; i = inactive; [ ] = dose if it differs, or a comment. Potency is the fitted concentration of half-maximal effect.

SMILES | Pf Dd2 growth
Cc1sc2ccn(Cc3ccc(F)cc3)c(=O)c2c1C(=O)NCc1cccs1 | -14%
OCCCn1cnc2cc(-n3ccnc3-c3cc4n(n3)CCNC4)ccc21 | 1%
O=[S+]1([O-])NC2(CCN(Cc3cccc4ccccc34)C2)CNc2ccccc21 (configuration not stated) | i
Cc1nn(-c2cccc(Br)c2)c(C)c1[C@@H]1C=C[C@@H](NS(C)(=O)=O)C1 | -3%[44.1 µM]
COc1ccc(C(=O)N[C@H]2C[C@@H](Cc3cc(CN(C)C)on3)C2(C)C)cc1 | -17%[44.1 µM]
O=c1[nH]c(N2CCOCC2)nc2c1CCN(Cc1ccc(F)c(Br)c1)CC2 | -10%[5.79 µM]
CNc1nc2c(s1)C(c1cccc(F)c1)CC(=O)N2 (configuration not stated) | -13%
CN(Cc1cccnc1)C1CCCc2ccccc21 (configuration not stated) | 5µM*
O=C(Nc1cccc(F)c1)c1cnc2c(c1)N(C(=O)Cc1cccc(C(F)(F)F)c1)CCC2 | 11µM*
CN1CCN(Cc2nc(C3(O)CCN(C(=O)C4CCCCC4)CC3)cs2)CC1 | -13%[44.1 µM]
COc1ccc(C(=O)N2CCCC(c3nc(-c4ccccc4)no3)CCNC(=O)CC2)c(OC)c1 (configuration not stated) | 7.1µM*
CC(C)c1ccc(CC(=O)N2CCCc3ncc(C(=O)Nc4cccc(Cl)c4)cc32)cc1 | 13µM*
CCn1c(CN2CCOCC2)nc2cc(NC(=O)c3cc(OC)c(OC)c(OC)c3)ccc21 | -16%
Cc1cc(C(F)(F)F)nn1CC(=O)N1CCCCCCNC(=O)CC1 | -17%
O=C(CN1C(=O)C2(SCC(=O)N2c2ccc(F)c(F)c2)c2ccccc21)Nc1cccc(Cl)c1 (configuration not stated) | 13µM*
CC(=O)N1CCN(Cc2nc3c(n2Cc2ccccc2)C(=O)N(Cc2cccc(Cl)c2)CCN3)CC1 | -14%
CC(C)CNC(=O)CC(c1cccc(F)c1)c1cn(C)c2ccccc12 (configuration not stated) | -24%
CCCC1=Nc2cc(C(=O)NCCCN(CC)CC)ccc2Sc2ccccc21 | -8%
CC1Oc2ccc(NC(=O)c3ccc(F)cc3)cc2CN(Cc2ccc3c(c2)OCO3)C1=O (configuration not stated) | -11%
CC(C)N1CC2CCC(C1)N2Cc1ccc(-c2ccsc2)cc1 | 11µM*
O=c1[nH]c(N2CCOCC2)nc2c1CCN(Cc1ccccc1Br)CC2 | 1.3µM*
COc1ccc(-n2nc(C3CCN(Cc4ccc(N(C)C)cc4)CC3)[nH]c2=O)cc1 | -3%
COc1ccc2nc(C[C@@H]3C[C@@H](C(C)C)[C@H](CNC(=O)CCC(=O)O)C=C3C)[nH]c2c1 | -23%[44.1 µM]
Cc1ccccc1NC(=O)CSc1nc2ccc(NC(=O)c3cccs3)cc2s1 | i
COc1ccc(-c2cc(C(=O)Oc3ccc(C)cc3)c3cc(C)ccc3n2)cc1 | i
SMILES | Pf Dd2 growth
CCOC(=O)c1ccc(NC(=O)CSc2nc3c(c(=O)[nH]2)CN(Cc2ccccc2)CC3)cc1 | -10%
Cc1noc2ccc(-c3cnn(Cc4ccccc4)c3)nc12 | -13%[44.1 µM]
Cc1cc(C)c(CNC(=O)c2cc(-c3ccccc3C)cc3c2OCCN3C(C)C)c(=O)[nH]1 | -17%
CN(C)Cc1ccc(-c2cc(-c3ccc(=O)[nH]c3)c3cncn3c2)cc1 | 3%[44.1 µM]
COc1ccccc1N1CCN(C(=O)Cn2c(=O)n3nc(-c4cccc(F)c4)nc3c3ccccc32)CC1 | 30%
Cn1nccc1C(=O)N1CCC2(CC1)CC(N(Cc1ccc(F)cc1)C1CC1)CCO2 (configuration not stated) | -22%
CCCCN1C(=O)c2ccccc2C(C(=O)NCc2ccccn2)C12CCCCC2 (configuration not stated) | i
CC(=O)NCC(=O)N1C[C@@H](COc2cccnc2)[C@H](c2ccccn2)C1 | 21%
O=C1CCN(S(=O)(=O)c2ccccc2)CCCN(Cc2cccc3[nH]ccc23)CCN1 | 7.9µM*
CCC(=O)N1CCc2cc(Br)cc(S(=O)(=O)NCCc3ccccc3)c21 | -24%
O=C(Nc1ccc2nc(SCCOc3ccccc3Cl)sc2c1)c1cccs1 | 2.8µM*
Cc1cc(NC(=O)CN2C(=O)NC(c3ccc(Cl)cc3)C3=C2COC3=O)no1 (configuration not stated) | i
Cc1oc(-c2ccc(Cl)cc2)nc1CN1CCCC(C(=O)NCc2ccc(Cl)cc2)C1 (configuration not stated) | i
Cc1ccc(NC(=O)/C(C#N)=C\c2ccc(Cl)cc2Cl)cc1C | 8%
N#Cc1cc(CN2CCCC(C(=O)Nc3cccc(-c4ccc(F)cc4)c3)C2)c[nH]1 (configuration not stated) | 10µM*
Cc1ccc(CNC(=O)Cn2c(-c3ccc(F)cc3)nc(C)c(CCO)c2=O)cc1 | -11%
CC(C)(C)CN1CCOC[C@H]1c1ncc(-c2ccc(F)cc2F)[nH]1 | i
COc1cccc(CN2CCCC(c3nc(-c4cnccn4)no3)CCNC(=O)CC2)c1OC (configuration not stated) | i
O=C1COc2cc(C(=O)NC3CC(c4nnc(CO)n4C4CC4)C3)ccc2N1 (configuration not stated) | 6.3µM*
CCOc1ccccc1NC(=O)c1c(NC(=O)COc2ccc(Cl)cc2)sc2c1CCCCC2 | i
Cc1ccncc1C(=O)N1C[C@@H](COc2ccccc2)[C@H](C(N)=O)C1 | 11%

From PubChem
